Compound activity (PubChem)
GPR151 ag – activators of human GPR151 | 650,000 compounds, 1% hits | activation, % at 11.2 µM | AID 1508602 | Q8TDV0 | PathHunter beta-arrestin GPR151 cells, luminescence; in the data active = activation above about 4.9%;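 note: 0% = median of compound wells and 100% = cells with positive control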
Target sequence (Q8TDV0 whole entry, looked up): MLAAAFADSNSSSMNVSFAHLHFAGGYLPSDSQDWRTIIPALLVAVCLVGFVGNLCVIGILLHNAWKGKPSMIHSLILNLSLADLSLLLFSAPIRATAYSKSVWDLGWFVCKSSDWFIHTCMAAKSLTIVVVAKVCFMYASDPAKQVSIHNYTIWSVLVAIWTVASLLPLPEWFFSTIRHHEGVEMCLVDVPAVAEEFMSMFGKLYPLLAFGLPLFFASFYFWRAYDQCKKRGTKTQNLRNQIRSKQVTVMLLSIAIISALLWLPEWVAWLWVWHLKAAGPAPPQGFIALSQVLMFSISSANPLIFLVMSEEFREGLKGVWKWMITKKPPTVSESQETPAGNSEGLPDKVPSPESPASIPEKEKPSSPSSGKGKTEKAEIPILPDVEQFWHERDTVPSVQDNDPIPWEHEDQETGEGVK
FBW7 act – human FBW7 E3 ligase activation, primary screen | Q969H0 | AlphaScreen FBW7–phospho-cyclin E peptide binding, activator screen | normalized activity (activation), % at 26.1 µM | 650,000 compounds, 0.13% hits; in the data active = normalized activity above about 1.9%;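 note: purified mutant Fbw7 with reduced substrate affinity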
MITF primary – inhibitors of human MITF. 650,000 compounds, 0.91% hits. inhibition, % at 2.6 µM. O75030. AlphaScreen MITF homodimerization, bead proximity signal; in the data active = inhibition above about 50%;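 note: 0% = vehicle wells with protein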
TEAD-YAP block – TEAD-YAP interaction inhibition; HEK-TIYL cells, TEAD-Gal4/YAP UAS-luciferase luminescence; inhibition, % at 9.12 µM; 640,000 compounds, 1.4% hits; AID 1259422; in the data active = inhibition above about 32%;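 note: 0% = median of test compound wells and 100% = reference inhibitor wells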
GPR151 conf act – confirmation of human GPR151 activators. 6,700 tested, under 10 active. shares compounds with GPR151 ag. GPR151 PathHunter beta-arrestin cells, luminescence, 90 min; % of EA-reagent control over plate median. activation, % at 11.2 µM;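 active = mean percent activation across replicates above the confirmation screen cutoff of 4.91%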
GPR119 counter – counter-screen for GPR151 activators: effect on human GPR119 | activation, % at 11.2 µM | GPR119 PathHunter beta-arrestin cells, luminescence, 90 min; 0 = compound-well median, 100 = enzyme-acceptor control | 6,700 compounds, 0.3% hits | shares compounds with GPR151 ag | AID 1508611;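 active = mean percent activation in the counterscreen above 29.09%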;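 note: counterscreen on off-target GPR119 to flag nonselective hits from the GPR151 activator screen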
* marks the source's active call; other numbers are inactive results. Most compounds without a hit are left out; they make up all but 3.5% or so of the library.

How did CN(C)CCCN(CCCN(C)C)Cc1cccc(Oc2ccccc2)c1 do in these assays?
GPR151 ag: 1; FBW7 act: 0; MITF primary: 24; TEAD-YAP block: -4

Results for Cc1cc(NC(=O)CCc2c(C)n[nH]c2C)c2ccccc2n1 ?
GPR151 ag: 0; FBW7 act: 0; MITF primary: 0; TEAD-YAP block: 17

What do the screens show for `CCOC(=O)c1cc2c(=O)n3ccccc3nc2n(CC(C)C)c1=NC(=O)c1ccc(Cl)cc1`?
GPR151 ag: -1; FBW7 act: 0; MITF primary: -3; TEAD-YAP block: 6

How did CSc1nc(C)c2c(n1)OC(CBr)C2 (stereo not drawn) do in these assays?
GPR151 ag: 5.0*; FBW7 act: 0; MITF primary: 0; TEAD-YAP block: 1; GPR151 conf act: -1; GPR119 counter: -5

What do the screens show for `COc1ccc2[nH]c(=O)c(CN(Cc3cccnc3)S(=O)(=O)c3ccc(C)cc3)cc2c1`?
GPR151 ag: 0; FBW7 act: 0; MITF primary: -2; TEAD-YAP block: 0

What do the screens show for `COc1cc(OC)cc(C(=O)NC(=S)Nc2cccc([N+](=O)[O-])c2)c1`?
GPR151 ag: 0; FBW7 act: 0; MITF primary: 1; TEAD-YAP block: 1

How did CC(C)(C)c1ccc(C(=O)Nc2ncc(Cc3ccc(F)cc3)s2)cc1 do in these assays?
GPR151 ag: 2; FBW7 act: 0; MITF primary: -2; TEAD-YAP block: 7

What do the screens show for `Cn1c(=O)cc(OCCCC(=O)Nc2ccccc2F)c2ccccc21`?
GPR151 ag: 4; FBW7 act: 0; MITF primary: -3; TEAD-YAP block: -3

Results for c1cc(CNc2ccn3ncc(-c4ccc5c(c4)OCO5)c3n2)ccn1 ?
GPR151 ag: 0; FBW7 act: 0; MITF primary: 9; TEAD-YAP block: 26

How did CCCCn1c(SCC(=O)N(CC)CC)nc2ccsc2c1=O do in these assays?
GPR151 ag: 1; FBW7 act: 0; MITF primary: -5; TEAD-YAP block: 13

Results for COc1ccc(Cl)cc1N1CC(O)=C(c2nc3ccccc3[nH]2)C1=N ?
GPR151 ag: 1; FBW7 act: 0; MITF primary: 9; TEAD-YAP block: -5

What do the screens show for `COc1cc(CN2CCN(S(=O)(=O)c3ccccc3)CC2)ccc1OCc1ccccc1`?
GPR151 ag: 1; FBW7 act: 0; MITF primary: 36; TEAD-YAP block: 6

Results for O=C1/C(=C/c2cccnc2)CCCC/C1=C\c1cccnc1 ?
GPR151 ag: -4; FBW7 act: 1; MITF primary: 13; TEAD-YAP block: -2

How did COc1ccc(CNS(=O)(=O)c2ccc3[nH]c(=O)ccc3c2)cc1 do in these assays?
GPR151 ag: 6.6*; FBW7 act: 0; MITF primary: 8; TEAD-YAP block: 3; GPR151 conf act: 0; GPR119 counter: -6

How did COc1cccc(CNc2nn[nH]n2)c1OC do in these assays?
GPR151 ag: 8.4*; FBW7 act: 0; MITF primary: 12; TEAD-YAP block: 8; GPR151 conf act: -1; GPR119 counter: -7

How did CC(C(=O)c1ccc(Cl)cc1Cl)n1c[n+](N)cn1 (stereo not drawn) do in these assays?
GPR151 ag: 5.2*; FBW7 act: 0; MITF primary: -6; TEAD-YAP block: 11; GPR151 conf act: 1; GPR119 counter: 5

How did COc1ccc(Cl)cc1/C=C/c1[nH]c(=O)[nH]c(=O)c1[N+](=O)[O-] do in these assays?
GPR151 ag: 7.3*; FBW7 act: 0; MITF primary: -19; TEAD-YAP block: 5; GPR151 conf act: 2; GPR119 counter: 24

What do the screens show for `NS(=O)(=O)c1ccc(NC(=S)NCCN2CCCCC2)cc1`?
GPR151 ag: 6.3*; FBW7 act: 0; MITF primary: 7; TEAD-YAP block: 1; GPR151 conf act: -1; GPR119 counter: 1

What do the screens show for `COc1ccc(CN2CCN(CCCc3ccccc3)C(CCO)C2)c(OC)c1` (stereo not drawn)?
GPR151 ag: 5.0*; FBW7 act: 0; MITF primary: -17; TEAD-YAP block: 6; GPR151 conf act: 1; GPR119 counter: 5

Results for CCOC(=O)c1c(NC(=O)c2ccc([N+](=O)[O-])cc2)sc(C(=O)OC)c1C ?
GPR151 ag: 5.3*; FBW7 act: 0; MITF primary: -2; TEAD-YAP block: 6; GPR151 conf act: 0; GPR119 counter: -11
